Screening results deposited in PubChem by Sanford-Burnham Center for Chemical Genomics.
PTK2B oligo ant: Pyk2 (human) oligomerization antagonism | Q14289 | Q293 cells, Pyk2 FERM NanoBiT luminescence; stronger effect = lower value | z-score (the deposit names both 25 µM and 10 µM) | 99,000 compounds, 0.83% hits;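 active = Z-score of -3 or lower, scaled per plate to the spread of control and sample wells; inactive = z-score above -3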;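 note: negative z-score means lost luminescence so less FERM oligomerization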
Target sequence (Q14289 whole entry, looked up): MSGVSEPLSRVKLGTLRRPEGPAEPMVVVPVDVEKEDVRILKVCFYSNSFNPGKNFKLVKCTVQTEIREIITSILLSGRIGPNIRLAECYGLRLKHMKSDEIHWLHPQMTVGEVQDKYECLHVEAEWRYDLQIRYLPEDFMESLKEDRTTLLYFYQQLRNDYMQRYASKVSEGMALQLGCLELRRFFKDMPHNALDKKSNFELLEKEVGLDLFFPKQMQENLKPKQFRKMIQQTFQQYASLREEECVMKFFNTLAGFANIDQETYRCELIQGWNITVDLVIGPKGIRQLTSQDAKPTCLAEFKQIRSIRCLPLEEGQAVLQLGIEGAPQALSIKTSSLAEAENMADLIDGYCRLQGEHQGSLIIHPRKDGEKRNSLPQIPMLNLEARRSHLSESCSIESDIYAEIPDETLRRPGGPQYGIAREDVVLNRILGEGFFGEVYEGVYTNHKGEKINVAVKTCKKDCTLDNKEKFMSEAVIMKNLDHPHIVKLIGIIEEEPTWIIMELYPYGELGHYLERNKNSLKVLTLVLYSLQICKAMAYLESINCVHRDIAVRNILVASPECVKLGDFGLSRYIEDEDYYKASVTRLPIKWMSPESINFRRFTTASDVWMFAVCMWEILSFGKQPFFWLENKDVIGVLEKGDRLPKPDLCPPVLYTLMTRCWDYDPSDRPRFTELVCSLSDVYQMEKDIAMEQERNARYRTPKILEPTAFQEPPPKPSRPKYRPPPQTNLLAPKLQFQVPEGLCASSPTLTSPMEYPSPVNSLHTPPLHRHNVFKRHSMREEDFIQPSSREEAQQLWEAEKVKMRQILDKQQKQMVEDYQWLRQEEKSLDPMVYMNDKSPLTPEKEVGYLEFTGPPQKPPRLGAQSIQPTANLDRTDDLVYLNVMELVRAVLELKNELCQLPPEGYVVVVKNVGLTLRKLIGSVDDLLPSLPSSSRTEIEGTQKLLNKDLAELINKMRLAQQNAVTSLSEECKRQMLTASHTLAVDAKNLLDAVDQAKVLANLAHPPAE
CYP2C9 activ: increases human cytochrome P450 2C9 activity; P11712; recombinant CYP2C9, luciferin-H conversion, luminescence; stronger effect = higher value; factor 1 = untreated enzyme, 0 = blocked; activation factor at 5 µM; 96,000 compounds, 1.4% hits;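 active = activation factor of 2 or more for CYP2C9 at a 5 µM dose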
CYP2C19 activ: activators of human cytochrome P450 2C19. recombinant CYP2C19, luciferin-H EGE luminescence; stronger effect = higher value; 0 = fully inhibited enzyme, 1 = untreated enzyme. activation factor at 5 µM. 96,000 tested, under 10 active;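 active = activation factor of at least 2 at 5 µM in the primary screen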
CYP2C19 inh: inhibitors of human CYP2C19; P33261; CYP2C19 Supersomes, luciferin-H EGE luminescence, 30 min; inhibition, % at 5 µM; 96,000 compounds, 21% hits; AID 778;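 active = CYP2C19 inhibition above a set limit at 5 µM in the primary screen, cut at about 50% in these data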
CYP2C9 inhib: inhibitors of human CYP2C9. AID 777. inhibition, % at 5 µM. P11712. 96,000 compounds, 20% hits. CYP2C9 Supersomes, luciferin-H conversion, luminescence;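 active = blocking of liver enzyme CYP2C9 beyond about 50% at 5 µM, limit read from the data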
Numbers stand for hits. This is a sample that favours compounds with a hit; in the whole collection about 28% have one here.

What do the screens show for `CCC(CC)C(=O)NCCc1cc2ccc(OC)cc2[nH]c1=O`?
PTK2B oligo ant: inactive; CYP2C9 activ: inactive; CYP2C19 activ: inactive; CYP2C19 inh: inactive; CYP2C9 inhib: inactive

How did CCOC(=O)C1CCN(S(=O)(=O)Cc2ccccc2)C1=O (stereo not drawn) do in these assays?
PTK2B oligo ant: inactive; CYP2C9 activ: inactive; CYP2C19 activ: inactive; CYP2C19 inh: 77; CYP2C9 inhib: inactive

How did Cc1ccc(-c2ccc(/C=C3\C(=O)ON=C3c3ccccc3)o2)c([N+](=O)[O-])c1 do in these assays?
PTK2B oligo ant: inactive; CYP2C9 activ: inactive; CYP2C19 activ: inactive; CYP2C19 inh: inactive; CYP2C9 inhib: 100

What do the screens show for `Cc1cc(C)n(-c2nc(Nc3ccccc3C(F)(F)F)nc(-n3nc(C)cc3C)n2)n1`?
PTK2B oligo ant: -3.5

How did CCOc1c2ccc(C(=O)N[C@H](C)C3CCCCC3)cc2nn1CC do in these assays?
CYP2C9 activ: inactive; CYP2C19 activ: inactive; CYP2C19 inh: inactive; CYP2C9 inhib: inactive

What do the screens show for `COc1ccc(NC(=O)c2c(NC(=O)CNCc3ccco3)sc3c2CCC3)c(OC)c1`?
PTK2B oligo ant: inactive; CYP2C9 activ: inactive; CYP2C19 activ: inactive; CYP2C19 inh: 77.4; CYP2C9 inhib: 96.9

Results for CCOC(=O)NNC1CC(=O)N(c2ccc(OC)cc2)C1=O (stereo not drawn) ?
PTK2B oligo ant: inactive; CYP2C9 activ: inactive; CYP2C19 activ: inactive; CYP2C19 inh: inactive; CYP2C9 inhib: inactive

What do the screens show for `Cc1ccsc1C(C(=O)NC1CCCCC1)N(C(=O)c1csnn1)C1CC1` (stereo not drawn)?
PTK2B oligo ant: inactive; CYP2C9 activ: inactive; CYP2C19 activ: inactive; CYP2C19 inh: 63.9; CYP2C9 inhib: inactive

How did O=S(=O)(NC1CCCCC1)c1ccc(Br)cc1 do in these assays?
PTK2B oligo ant: inactive; CYP2C9 activ: inactive; CYP2C19 activ: inactive; CYP2C19 inh: 80; CYP2C9 inhib: inactive

What do the screens show for `CCOC(=O)c1nnn(CC(=O)N2N=C(c3ccc(Cl)cc3)CC2c2ccccc2)c1C(=O)OCC` (stereo not drawn)?
PTK2B oligo ant: inactive

Results for CC1CCCN(CCC(=O)Nc2ccc3c(c2)CCC3)C1 (stereo not drawn) ?
PTK2B oligo ant: inactive

What do the screens show for `COCCNC(=O)/C(C#N)=C/c1ccc(-c2ccc(OC)cc2[N+](=O)[O-])o1`?
PTK2B oligo ant: inactive; CYP2C9 activ: inactive; CYP2C19 activ: inactive; CYP2C19 inh: inactive; CYP2C9 inhib: inactive

How did N#Cc1nc(COc2ccc(Cl)cc2)oc1N1CCN(Cc2ccccc2)CC1 do in these assays?
PTK2B oligo ant: inactive; CYP2C9 activ: inactive; CYP2C19 activ: inactive; CYP2C19 inh: inactive; CYP2C9 inhib: 53.2

Results for Cc1ccc(-c2c(C(=O)NCc3ccc(F)cc3)oc(=O)c3ccccc23)cc1 ?
PTK2B oligo ant: inactive

How did COc1ccc(OC)c(/C=N\NC(=O)CSc2nnc(CCCc3ccc(OC)c(C)c3)o2)c1 do in these assays?
PTK2B oligo ant: inactive; CYP2C9 activ: inactive; CYP2C19 activ: inactive; CYP2C19 inh: 64; CYP2C9 inhib: 70

How did CCN(CC)CCCNC(=O)C1c2ccccc2C(=O)N1Cc1ccc(C)cc1 (stereo not drawn) do in these assays?
PTK2B oligo ant: inactive; CYP2C9 activ: inactive; CYP2C19 activ: inactive; CYP2C19 inh: inactive; CYP2C9 inhib: inactive

How did Nc1ccccc1C(=O)NCc1ccccc1 do in these assays?
PTK2B oligo ant: inactive; CYP2C9 activ: inactive; CYP2C19 activ: inactive; CYP2C19 inh: inactive; CYP2C9 inhib: inactive

What do the screens show for `O=C(NCC(=O)N1CCN(c2ncccn2)CC1)c1cccs1`?
PTK2B oligo ant: inactive; CYP2C9 activ: inactive; CYP2C19 activ: inactive; CYP2C19 inh: 59; CYP2C9 inhib: inactive

How did COc1ccc(C(=O)NNC(=O)c2ccncc2)cc1 do in these assays?
PTK2B oligo ant: inactive

How did CC1CCCCN1C(=O)c1ccc(S(=O)(=O)N2CCCCC2C)cc1 (stereo not drawn) do in these assays?
PTK2B oligo ant: inactive; CYP2C9 activ: inactive; CYP2C19 activ: inactive; CYP2C19 inh: inactive; CYP2C9 inhib: inactive

How did CCOc1ccc(C2C=C(c3ccc(C)cc3)Nc3nnnn32)cc1 (stereo not drawn) do in these assays?
PTK2B oligo ant: inactive; CYP2C9 activ: inactive; CYP2C19 activ: inactive; CYP2C19 inh: 83.4; CYP2C9 inhib: 83.9

What do the screens show for `Cc1cccc(OCC(=O)NCC(=O)n2nc(C)cc2C)c1`?
PTK2B oligo ant: inactive; CYP2C9 activ: 2.1; CYP2C19 activ: inactive; CYP2C19 inh: 60.6; CYP2C9 inhib: inactive

Results for Cn1c(=O)c2cn(Cc3ccc(Cl)cc3)cc2n(C)c1=O ?
PTK2B oligo ant: inactive; CYP2C9 activ: inactive; CYP2C19 activ: inactive; CYP2C19 inh: 63.0; CYP2C9 inhib: 58.3

What do the screens show for `O=C(Nc1ccc(N2CCN(C(=O)c3ccco3)CC2)c(Cl)c1)c1cc2ccccc2o1`?
PTK2B oligo ant: -3.1; CYP2C9 activ: inactive; CYP2C19 activ: inactive; CYP2C19 inh: 71; CYP2C9 inhib: 92

How did Oc1c(C(c2ccco2)N2CCN(C(c3ccccc3)c3ccccc3)CC2)sc2ncnn12 (stereo not drawn) do in these assays?
CYP2C9 activ: inactive; CYP2C19 activ: inactive; CYP2C19 inh: 95; CYP2C9 inhib: 94

What do the screens show for `COc1cc(CNCCc2ccc(S(N)(=O)=O)cc2)ccc1OCC(=O)NC1CCCCC1`?
PTK2B oligo ant: inactive; CYP2C9 activ: inactive; CYP2C19 activ: inactive; CYP2C19 inh: inactive; CYP2C9 inhib: inactive

How did CCN(CC)CCCNS(=O)(=O)c1ccc(OC)cc1 do in these assays?
PTK2B oligo ant: inactive; CYP2C9 activ: inactive; CYP2C19 activ: inactive; CYP2C19 inh: inactive; CYP2C9 inhib: inactive

How did CSc1ccc(-c2nnn(Cc3ccc(Br)cc3)n2)cc1 do in these assays?
PTK2B oligo ant: inactive; CYP2C9 activ: inactive; CYP2C19 activ: inactive; CYP2C19 inh: 75; CYP2C9 inhib: inactive

How did CCOC(=O)c1ccc(NC(=O)COC)cc1 do in these assays?
PTK2B oligo ant: inactive; CYP2C9 activ: inactive; CYP2C19 activ: inactive; CYP2C19 inh: inactive; CYP2C9 inhib: inactive

Results for Cn1nnnc1SCc1csc(Nc2ccccc2)n1 ?
PTK2B oligo ant: inactive; CYP2C9 activ: 3.8; CYP2C19 activ: inactive; CYP2C19 inh: inactive; CYP2C9 inhib: inactive

Results for Cc1ccc(C(=O)NC(C)c2ccccc2)o1 (stereo not drawn) ?
PTK2B oligo ant: inactive

What do the screens show for `CCOC(=O)c1[nH]c(C)c(C(=O)Nc2ccc(Cl)cc2)c1C`?
CYP2C9 activ: inactive; CYP2C19 activ: inactive; CYP2C19 inh: inactive; CYP2C9 inhib: inactive

Results for CCCCn1c(=N)n(CC(O)COc2cccc(C)c2)c2ccccc21 (stereo not drawn) ?
PTK2B oligo ant: inactive; CYP2C9 activ: inactive; CYP2C19 activ: inactive; CYP2C19 inh: inactive; CYP2C9 inhib: inactive

Results for CC1(C)CC(=O)C=C(Nc2cc(-c3ccccc3)[nH]n2)C1 ?
PTK2B oligo ant: inactive; CYP2C9 activ: inactive; CYP2C19 activ: inactive; CYP2C19 inh: inactive; CYP2C9 inhib: 53.2

How did O=C(c1cnn2ccccc12)N(Cc1ccco1)C1CCCC1 do in these assays?
CYP2C9 activ: inactive; CYP2C19 activ: inactive; CYP2C19 inh: 59.5; CYP2C9 inhib: inactive

What do the screens show for `CCOc1ccc(-n2c(SCc3ccc(C(=O)OC)o3)nc3c(c2=O)SCC3)cc1`?
PTK2B oligo ant: inactive; CYP2C9 activ: inactive; CYP2C19 activ: inactive; CYP2C19 inh: 81.5; CYP2C9 inhib: 86.8
